Luciferase inh = Photinus pyralis luciferase inhibition. P08659. actives 2.5% (n = 76,000). Potency, µM (top dose mostly 115 µM), actives largely listed as inhibitors. purified P. pyralis luciferase, luminescence, biochemical; note: nearly all actives have a fitted effect of over 65% in size
Target sequence (P08659 whole entry, looked up): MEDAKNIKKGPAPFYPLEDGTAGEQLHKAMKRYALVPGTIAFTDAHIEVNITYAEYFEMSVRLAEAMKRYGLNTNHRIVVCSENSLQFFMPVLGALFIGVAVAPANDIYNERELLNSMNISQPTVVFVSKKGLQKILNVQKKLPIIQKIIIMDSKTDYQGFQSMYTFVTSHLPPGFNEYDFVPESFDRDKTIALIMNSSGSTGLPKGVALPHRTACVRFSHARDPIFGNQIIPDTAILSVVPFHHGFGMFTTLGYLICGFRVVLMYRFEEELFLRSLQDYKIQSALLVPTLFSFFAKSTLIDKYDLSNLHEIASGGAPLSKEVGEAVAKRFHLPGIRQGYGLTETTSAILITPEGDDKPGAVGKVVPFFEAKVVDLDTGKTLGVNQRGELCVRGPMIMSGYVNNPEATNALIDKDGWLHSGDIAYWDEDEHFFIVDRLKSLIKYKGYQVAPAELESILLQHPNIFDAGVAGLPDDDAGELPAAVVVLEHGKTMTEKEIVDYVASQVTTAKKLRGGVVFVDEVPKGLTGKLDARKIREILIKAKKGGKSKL
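Inhibitors were tested against purified firefly luciferase in a biochemical, low-substrate format (both substrates at 10uM) and luminescence measured with a CCD imager.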
3T3 cytotox = NIH 3T3 cell cytotoxicity | NIH 3T3 viability, CellTiter-Glo ATP luminescence, 48-72 h | Potency, µM (series often up to 96.7 µM), usual class: inhibitors | actives 4.3% (n = 94,000); note: nearly all actives have a fitted effect of over 55% in size
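Cells were seeded at 400 per well, treated with pin-transferred compound, and kept 48 or 72 hr at 37 °C before CellTiter-Glo addition and luminescence imaging of cellular ATP.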
NPR1 antag = blocks ANP-stimulated signaling of human Npr1 receptor | actives 1.6% (n = 76,000) | Potency, µM (doses to about 46.3 µM), usual class: inhibitors | HEK293 hNpr1 GloSensor cGMP, ANP-stimulated luminescence | P16066; calls by dose curve; note: nearly all actives have a fitted effect of over 60% in size
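Compound pre-incubated 30 min at room temperature on GloSensor-loaded HEK293 cells stably carrying hNpr1 and the pGS-40F cGMP biosensor. Stimulation uses hNppA at 0.1 nM final; luminescence is taken at baseline and 20 min post-agonist.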
GPT2 inh = blocks human glutamate pyruvate transaminase 2; actives 0.25% (n = 100,000); Potency, µM (titrated, usually from 57.7 µM), most hits filed as inhibitors; Recombinant GPT2, coupled pyruvate oxidase/HRP Amplex Red fluorescence; Q8TD30; note: nearly all actives have a fitted effect of over 60% in size
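Recombinant GPT2 (10ng/uL) with 250uM a-KG and 2mM L-alanine, 30 min at room temperature, in HEPES pH 7.5 buffer. Pyruvate detected by pyruvate oxidase/HRP/Amplex Red fluorescence after 30 min in the dark; AOA (50uM) as positive control.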
HEK cytotox = kills HEK 293 cells | HEK 293 viability, ATP luminescence (CellTiter-Glo), 48-72 h | Potency, µM (highest dose often 115 µM), actives largely listed as inhibitors | actives 6.6% (n = 94,000) | AID 1345083; note: nearly all actives have a fitted effect of over 60% in size
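Read-out: CellTiter-Glo ATP luminescence. Cells: HEK 293, 250 cells/well. Exposure: 48 or 72 hr, 37 degree Celsius.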
Npr1 antag conf = confirmation of human Npr1 natriuretic peptide receptor antagonists; HEK293 hNpr1 cGMP GloSensor luminescence, ANP-stimulated; Potency, µM (doses to about 57.6 µM), most hits filed as inhibitors; actives 76% (n = 1,400); shares compounds with NPR1 antag; calls by dose curve; note: nearly all actives have a fitted effect of over 70% in size
NPR2 antag = antagonizes human Npr2, subtype selectivity check; HEK293 hNpr2 GloSensor cGMP luminescence, CNP-stimulated; Potency, µM (top dose mostly 57.6 µM), hits mostly inhibitors; actives 67% (n = 1,400); shares compounds with NPR1 antag; AID 1347046; calls by dose curve; note: nearly all actives have a fitted effect of over 70% in size
FLuc counter = FLuc enzyme inhibition, Npr1 counter-screen | purified FLuc enzyme, luminescence, Km substrate | Potency, µM (titrated, usually from 57.6 µM), hits mostly inhibitors | shares compounds with NPR1 antag | actives 0.7% (n = 1,400); note: series mostly up to about 58 µM
GloSensor ctrl = counter-screen for Npr1 antagonists: GloSensor control cell line | AID 1347051 | actives 69% (n = 1,400) | Potency, µM (series often up to 57.6 µM), most hits filed as inhibitors | shares compounds with NPR1 antag | HEK293 GloSensor cGMP, SNP-stimulated, luminescence; calls by dose curve; note: nearly all actives have a fitted effect of over 70% in size
Large screens that a line does not name were inactive (follow-up assays come after a bar, where shown). An excerpt weighted towards active compounds, which were near 10% of everything screened. Unless noted, calls come from the whole dose curve; as a rule, active = well fitted curve in the direction sought with a large enough effect; inconclusive = small, poorly fitted or top-dose-only effect, or another doubt; inactive = no such curve, though single readings can be large; an effect the other way counts as inactive or inconclusive.

CCCN(CC1CCOC1)C(=O)Nc1ccc2c(c1)OCCO2 (stereo unspecified)	Luciferase inh inconclusive
O=C(NC1CCCCC1)N1CCC(c2noc(-c3ccccc3)n2)C1 (stereo unspecified)	3T3 cytotox inconclusive, NPR1 antag 18µM, HEK cytotox inconclusive | Npr1 antag conf 27µM | NPR2 antag inconclusive | FLuc counter inactive | GloSensor ctrl 27µM
C[S+](=O)([O-])c1ccc(-c2cc(C(=O)NCCc3ccc(Cl)cc3)nn3cccc23)cc1	3T3 cytotox 22.4µM, HEK cytotox inconclusive (no result: Luciferase inh, NPR1 antag) | Npr1 antag conf inconclusive | NPR2 antag inconclusive | FLuc counter 15.3µM | GloSensor ctrl inconclusive
CCOc1ccc(C(=O)NC2CCN(c3cnn(CC)c(=O)c3)CC2)cc1	3T3 cytotox 28µM | Npr1 antag conf inactive | NPR2 antag inactive | FLuc counter inactive | GloSensor ctrl inconclusive
O=c1c2c3c(nn2ccn1Cc1cc(F)ccc1F)CCCC3	3T3 cytotox inconclusive, HEK cytotox inconclusive
COc1nccc(N2CCC(CC(=O)NCc3ccccc3F)CC2)n1	3T3 cytotox inconclusive, NPR1 antag inconclusive, HEK cytotox inconclusive | Npr1 antag conf inconclusive | NPR2 antag inconclusive | FLuc counter inactive | GloSensor ctrl inconclusive
CC1CCC(NC(=O)c2cc3n(n2)CC(c2ccc(Cl)cc2)OC3)CC1 (stereo unspecified)	3T3 cytotox inconclusive, HEK cytotox inconclusive
CCC(C)NC(=O)N1CC(Oc2ccc(-c3nc(-c4ccccc4)no3)cc2)C1 (stereo unspecified)	3T3 cytotox inconclusive, NPR1 antag 1.3µM | Npr1 antag conf 1.9µM | NPR2 antag 3.1µM | FLuc counter inactive | GloSensor ctrl 2.2µM
COc1ccc(NC(=O)C2CCN(C(=O)c3nnn4c3COC(c3ccc(C)cc3)C4)CC2)cc1 (stereo unspecified)	Luciferase inh inconclusive
CC1=C(C(=O)OC(C)C)C(c2ccccc2Cl)N2C(CC(=O)N3CCOCC3)=CSC2=N1 (stereo unspecified)	NPR1 antag 14µM, HEK cytotox inconclusive | Npr1 antag conf inconclusive | NPR2 antag inconclusive | FLuc counter inactive | GloSensor ctrl inconclusive
COc1ccc(-c2nccc3c(=O)cc(N4CCN(C)CC4)oc23)cn1	3T3 cytotox inconclusive
COc1ccnc(-c2nnc3ccc(NCc4cnccn4)nn23)c1	none (no result: Luciferase inh, 3T3 cytotox, NPR1 antag, HEK cytotox)
NC(=O)[C@@H]1C[C@H](Oc2ccccc2)CN1C(=O)Cc1ccccc1	none (no result: Luciferase inh, NPR1 antag)
COc1ccc(-c2ccc(C(=O)N3CCN(C(=O)c4ccccc4Cl)CC3)cc2)nn1	HEK cytotox inconclusive (no result: Luciferase inh, NPR1 antag, GPT2 inh)
COc1ccc2oc(CNC(=O)c3cc(CC(C)C)nn3C)nc2c1	NPR1 antag 12.6µM, HEK cytotox inconclusive | Npr1 antag conf 17.2µM | NPR2 antag 17.2µM | FLuc counter inactive | GloSensor ctrl 15.3µM
O=C(NC1CCCCCC1)c1nc2sccn2c1-c1ccc(F)cc1	3T3 cytotox inconclusive (no result: Luciferase inh, NPR1 antag)
Cc1ccccc1SC1CCN(c2cc(C3CC(O)C3)ncn2)CC1 (stereo unspecified)	3T3 cytotox inconclusive, NPR1 antag 2.8µM, HEK cytotox inconclusive | Npr1 antag conf 4.8µM | NPR2 antag 6.1µM | FLuc counter inactive | GloSensor ctrl 3.9µM
CCN1C(=O)Cc2ccccc2C1C(=O)NCc1ccccc1Br (stereo unspecified)	GPT2 inh inconclusive | Npr1 antag conf inactive | NPR2 antag inconclusive | FLuc counter inactive | GloSensor ctrl inactive
